# Sampled rows, rich in hits. Any-hit rate of the full collection: about 4.5%.
# ZTA counter = blocks Epstein-Barr virus ZTA, an EBNA-1 counter-screen. P03206. ZTA-DNA binding, fluorescence polarization. inhibition, % at 11 µM. hit rate 0.15% among 320,000. AID 2234; in the data active = inhibition above about 33%
# Rpn11 block = inhibitors of human proteasome Rpn11; human 26S proteasome, Ub4-pepOG fluorescence polarization; 20S core pre-blocked with epoxomicin; inhibition, % at 20 µM; hit rate 0.59% among 360,000;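 active = inhibition at 20 µM, scaled to each plate's controls, above about 33%, limit read from the data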
# Target sequence (O00487 whole entry, looked up): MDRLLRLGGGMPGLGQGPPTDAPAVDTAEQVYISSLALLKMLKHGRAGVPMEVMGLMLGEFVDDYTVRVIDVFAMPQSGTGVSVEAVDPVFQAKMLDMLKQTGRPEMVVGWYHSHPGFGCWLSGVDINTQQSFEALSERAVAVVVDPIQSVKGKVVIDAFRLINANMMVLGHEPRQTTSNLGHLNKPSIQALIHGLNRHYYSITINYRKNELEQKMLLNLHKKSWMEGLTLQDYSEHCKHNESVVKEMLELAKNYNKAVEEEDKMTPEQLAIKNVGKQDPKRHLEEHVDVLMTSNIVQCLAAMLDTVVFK
# dFosB activator = enhances mouse delta FosB homodimer DNA binding; P13346; hit rate 0.99% among 340,000; purified delta FosB, TAMRA-CDK5 oligo fluorescence polarization; percent of positive-control signal above neutral wells; activation, % at 25 µM;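 active = mean activation above about 17%, with every replicate also reaching it, limit read from the data, passing the limit was not always enough; inconclusive = only one of the two conditions met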
# TPT1 inh = blocks Candida albicans tRNA 2'-phosphotransferase | recombinant caTPT1, FP RNA substrate dephosphorylation | inhibition, % at 5 µM | hit rate 0.81% among 300,000;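 active = inhibition above the mean of all tested compounds plus 3 SD, set per screening campaign, cut at about 24% in these data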;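 also: plate controls were DMSO alone for no effect and ferristatin control at 100 nM for full effect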
# GRIN3A LBD mod = modulates the human NR3A ligand-binding domain. NR3A LBD differential scanning fluorimetry, Tm shift; 0% = protein alone, 100% = glycine-bound protein. Tm shift relative to glycine control, % at 25 µM. hit rate 2.5% among 340,000;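 active = melting temperature shift of at least 10% of the positive control shift, at one fixed dose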
# EBNA-1 inh = blocks EBNA-1 binding to DNA; AID 1950; inhibition, % at 14.8 µM; hit rate 0.34% among 300,000; EBNA-1 DNA binding, fluorescence polarization; in the data active = inhibition above about 28%
# EBNA-1 inh conf = EBNA-1 (EBV) inhibition, confirmation. Recombinant EBNA-1 DBD, Cy5-DNA fluorescence polarization. inhibition, % at 14.8 µM. AID 2292. shares compounds with EBNA-1 inh. hit rate 35% among 830;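 active = mean inhibition across replicates above a set limit taken from the earlier primary screen, cut at about 28% in these data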;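 also: plate controls were EBNA-1 protein with DMSO for no effect and wells lacking EBNA-1 for full effect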
# ZTA DNA inh trip = ZTA (EBV) inhibition, triplicate counter-screen. shares compounds with EBNA-1 inh. Zta-ZRE DNA binding, Cy5 fluorescence polarization. inhibition, % at 11.1 µM. 830 tested, under 10 active;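 active = mean inhibition over triplicates above a set limit taken from the primary EBNA-1 screen, cut at about 37% in these data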;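 also: purified full length Zta protein with Cy5 labeled ZRE DNA probe; 0% = Zta with DMSO and 100% = wells lacking Zta protein; inhibitors lower polarization by freeing the labeled DNA probe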
# * = called active by the depositor; u = inconclusive; x = no result given; + = active, no number.
SMILES,ZTA counter,Rpn11 block,dFosB activator,TPT1 inh,GRIN3A LBD mod,EBNA-1 inh,EBNA-1 inh conf,ZTA DNA inh trip
Cc1ccc(S(=O)(=O)N2CC=C(c3c(C)n(C)c4ccccc34)CC2)cc1,15,1,11,3,-3,9,x,x
O=C(N/N=C/c1cccc(C(F)(F)F)c1)c1ccc(O)cc1,9,2,-10,3,7,-8,x,x
O=C(CC1Nc2ccccc2NC1=O)NCCCN1CCCCCC1 (stereo not given),-17,5,-7,-2,-2,-5,x,x
Cc1ccc([C@@H]2[C@@H]3C(=O)N(C)C(=O)[C@@H]3[C@]3(Cc4ccccc4)C(=O)N(CCO)CC(=O)N23)o1,6,0,-2,-2,2,-2,x,x
COc1ccc(CNC(=O)c2ccc(Cn3cc(Cl)cn3)o2)cc1,7,8,-5,-1,1,-26,x,x
OC(c1cccc(CN2CCCCC2)c1)c1ncc(-c2ccccc2Cl)[nH]1 (stereo not given),x,-4,x,x,x,x,x,x
Cc1ccc(S(=O)(=O)N2CCN(C(=S)NCCc3ccccc3)CC2)cc1,-3,1,-3,-1,0,65*,11,-2
CCOP(=O)(c1ccccc1)C(O)c1ccc(F)cc1 (stereo not given),1,6,0,-2,2,103*,9,11
COC(=O)CNC(c1ccccc1)c1cc(Br)ccc1NS(=O)(=O)c1ccccc1 (stereo not given),6,-2,-2,5,-1,14,x,x
COc1ccc2nc3sc(C(=O)NCc4cccs4)c(N)c3cc2c1,-4,x,x,14,x,31*,7,17
O=C(CCn1c(=O)oc2ccccc21)Nc1cccc(Cl)c1,26,1,-3,-1,-2,36*,2,-2
CCOc1ccc(/C=C/C(=O)Nc2ccccc2C(F)(F)F)cc1,5,5,-8,-1,-1,0,x,x
COc1ccccc1OCC(=O)O,18,-2,4,1,0,0,x,x
N#Cc1c(N2CCCC2)ccc(Br)c1Cl,-3,-2,-3,2,1,2,x,x
O=C(CNC(=O)c1ccco1)OCc1ccc(C(=O)Oc2ccccc2)cc1,-1,0,-14,5,0,-4,x,x
CC(=O)Nc1ccc(NC(=O)C(C)OC(=O)c2oc3ccccc3c2C)cc1 (stereo not given),-27,-6,16,-1,x,80*,118*,5
COc1cc(NC(=S)NC(=O)c2ccc(F)cc2)ccc1NC(=O)c1ccco1,3,0,-2,-1,-6,40*,35*,3
CCOC(=O)c1[nH]c2ccccc2c1NC(=O)c1ccc2c(c1)OCO2,3,-5,-4,0,-1,32*,19,-10
Cn1c(N)c(C(=O)COC(=O)c2ccc3c(c2)OCCO3)c(=O)n(C)c1=O,-2,9,-2,-1,2,0,x,x
COc1ccc(CCNC(=O)c2ccc3c(c2)SC2=NS(=O)(=O)CCN23)cc1,5,-5,-5,-1,-12,-8,x,x
C=CCC1(CC=C)CCCN1Cc1nc(COc2ccccc2)no1,13,27,-3,20,-1,-1,x,x
COc1cc(NC(=O)COc2cccc3c2OC(C)(C)C3)cc(OC)c1OC,-7,-7,-9,x,1,x,x,x
N#CC(C(=O)NCCc1ccccc1)c1nc2ccccc2nc1N1CCOCC1 (stereo not given),13,x,-8,2,-1,0,x,x
O=C(CSc1ncnc2c1oc1ccccc12)Nc1cccc(F)c1,-10,-2,1,0,-14,34*,54*,9
Cc1ccc(C(=O)COC(=O)CNC(=O)c2ccc(N3C(=O)c4ccccc4C3=O)cc2)cc1C,11,10,10,2,-1,29*,10,6
